These results are taken from PMC7862700, “An all-to-all approach to the identification of sequence-specific readers for epigenetic DNA modifications on cytosine”.

Test in all cases: DAPPL (digital affinity profiling via proximity ligation, sequencing); 10 mM Tris-HCl pH 7.5, 50 mM NaCl, 1 mM DTT, 4% glycerol, room temperature, 30 min; GST-TFs on glutathione beads, 16-mer random dsDNA library, 0.1% formaldehyde crosslink after washing; high values mean tight binding
The target in one assay is T1, FEV (Homo sapiens, UniProt Q99581 1-238).
T1 sequence: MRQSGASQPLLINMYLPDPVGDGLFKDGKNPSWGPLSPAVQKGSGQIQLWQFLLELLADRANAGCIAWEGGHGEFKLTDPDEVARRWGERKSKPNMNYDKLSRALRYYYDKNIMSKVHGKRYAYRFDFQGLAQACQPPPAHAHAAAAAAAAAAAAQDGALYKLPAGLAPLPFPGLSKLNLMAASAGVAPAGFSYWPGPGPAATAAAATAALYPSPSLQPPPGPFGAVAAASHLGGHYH
Conditions: protein: recombinant; tags: N-terminal GST; dsDNA, one strand shown. The gist of the method:
(§1)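 Binding signal is each hexamer's read frequency for a factor divided by its frequency in the tag-only sample. The factors were GST-fused human transcription factors from yeast, captured on glutathione beads, DNA-barcoded and pooled with that sample. Pools were incubated with 200 nmole of a random double-stranded 16-mer DNA library in Tris/NaCl/DTT/glycerol buffer at room temperature for 30 min, then washed, crosslinked with 0.1% formaldehyde, proximity-ligated with BsaI/T4 ligase (1 h, 37 °C), PCR-amplified and sequenced on an Illumina NextSeq500.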

The next assay concerns the target ETV5 (Homo sapiens, UniProt P41161 1-510). The note with it: protein: recombinant; tags: N-terminal GST; dsDNA, one strand shown. A digest of the protocol: as §1
A further assay has as its target HSF1 (Homo sapiens, UniProt Q00613 1-529). Conditions: protein: recombinant; tags: N-terminal GST; chain copies: 3; dsDNA, one strand shown. The gist of the method: as §1
The target of a further assay is T2, SPIC (Homo sapiens, UniProt Q8N5J4 1-248).
T2 sequence: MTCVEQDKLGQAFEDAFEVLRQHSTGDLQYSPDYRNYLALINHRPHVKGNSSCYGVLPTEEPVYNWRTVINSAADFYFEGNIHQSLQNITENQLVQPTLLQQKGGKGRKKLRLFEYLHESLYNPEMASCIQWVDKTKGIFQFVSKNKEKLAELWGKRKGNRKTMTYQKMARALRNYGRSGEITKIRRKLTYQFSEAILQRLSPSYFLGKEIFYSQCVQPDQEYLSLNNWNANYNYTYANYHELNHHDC
Conditions: protein: recombinant; tags: N-terminal GST; dsDNA, one strand shown. A digest of the protocol: as §1

For another assay, the target named is ELF4 (Homo sapiens, UniProt Q99607 1-663). The note with it: protein: recombinant; tags: N-terminal GST; dsDNA, one strand shown. The gist of the method:
as §1

Another assay concerns the target T3, ELK4 (Homo sapiens, UniProt P28324-2 1-405).
T3 sequence: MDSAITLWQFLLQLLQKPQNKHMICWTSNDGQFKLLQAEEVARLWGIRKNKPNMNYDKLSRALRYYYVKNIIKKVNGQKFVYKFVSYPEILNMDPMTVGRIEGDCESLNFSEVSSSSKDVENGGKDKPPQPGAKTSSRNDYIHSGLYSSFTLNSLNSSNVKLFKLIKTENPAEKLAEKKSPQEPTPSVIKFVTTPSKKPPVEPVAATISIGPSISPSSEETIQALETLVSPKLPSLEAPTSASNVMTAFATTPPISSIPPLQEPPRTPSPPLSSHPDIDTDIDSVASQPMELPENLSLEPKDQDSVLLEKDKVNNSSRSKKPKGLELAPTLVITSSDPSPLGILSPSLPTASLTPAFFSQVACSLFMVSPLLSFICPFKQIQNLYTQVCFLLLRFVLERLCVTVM
The note with it: protein: recombinant; tags: N-terminal GST; dsDNA, one strand shown. A digest of the protocol: as §1

A further assay has as its target T4, ETV2 (Homo sapiens, UniProt O00321 1-342).
T4 sequence: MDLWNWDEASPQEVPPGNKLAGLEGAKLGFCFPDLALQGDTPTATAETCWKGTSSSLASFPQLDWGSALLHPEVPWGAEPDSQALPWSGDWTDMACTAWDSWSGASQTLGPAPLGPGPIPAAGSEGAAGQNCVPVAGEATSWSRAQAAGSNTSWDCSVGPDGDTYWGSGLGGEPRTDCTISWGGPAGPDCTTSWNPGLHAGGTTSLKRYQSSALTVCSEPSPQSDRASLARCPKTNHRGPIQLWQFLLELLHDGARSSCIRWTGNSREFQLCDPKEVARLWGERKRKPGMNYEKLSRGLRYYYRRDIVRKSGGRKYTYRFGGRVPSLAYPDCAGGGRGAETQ
The note with it: protein: recombinant; tags: N-terminal GST; dsDNA, one strand shown. A digest of the protocol:
as §1

In another assay the target is T5, ELF3 (Homo sapiens, UniProt P78545 1-371).
T5 sequence: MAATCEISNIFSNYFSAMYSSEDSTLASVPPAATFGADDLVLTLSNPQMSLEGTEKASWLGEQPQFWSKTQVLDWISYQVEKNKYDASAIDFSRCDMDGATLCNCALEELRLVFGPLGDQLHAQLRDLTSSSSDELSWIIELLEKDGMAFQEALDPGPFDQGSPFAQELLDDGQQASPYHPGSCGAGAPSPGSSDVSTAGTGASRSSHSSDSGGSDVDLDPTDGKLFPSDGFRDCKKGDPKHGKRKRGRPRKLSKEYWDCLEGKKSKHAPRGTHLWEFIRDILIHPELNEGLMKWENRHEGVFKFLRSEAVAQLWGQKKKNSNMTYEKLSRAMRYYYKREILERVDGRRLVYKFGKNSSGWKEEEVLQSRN
The note with it: protein: recombinant; tags: N-terminal GST; dsDNA, one strand shown. The gist of the method:
as §1

Another assay deals with CRX (Homo sapiens, UniProt O43186 1-299). Conditions: protein: recombinant; tags: N-terminal GST; dsDNA, one strand shown. The gist of the method: as §1
The target in a further assay is ETV1 (Homo sapiens, UniProt P50549 1-477). Conditions: protein: recombinant; tags: N-terminal GST; dsDNA, one strand shown. A digest of the protocol: as §1
In another assay the target is T6, ERF (Homo sapiens, UniProt P50548 1-548).
T6 sequence: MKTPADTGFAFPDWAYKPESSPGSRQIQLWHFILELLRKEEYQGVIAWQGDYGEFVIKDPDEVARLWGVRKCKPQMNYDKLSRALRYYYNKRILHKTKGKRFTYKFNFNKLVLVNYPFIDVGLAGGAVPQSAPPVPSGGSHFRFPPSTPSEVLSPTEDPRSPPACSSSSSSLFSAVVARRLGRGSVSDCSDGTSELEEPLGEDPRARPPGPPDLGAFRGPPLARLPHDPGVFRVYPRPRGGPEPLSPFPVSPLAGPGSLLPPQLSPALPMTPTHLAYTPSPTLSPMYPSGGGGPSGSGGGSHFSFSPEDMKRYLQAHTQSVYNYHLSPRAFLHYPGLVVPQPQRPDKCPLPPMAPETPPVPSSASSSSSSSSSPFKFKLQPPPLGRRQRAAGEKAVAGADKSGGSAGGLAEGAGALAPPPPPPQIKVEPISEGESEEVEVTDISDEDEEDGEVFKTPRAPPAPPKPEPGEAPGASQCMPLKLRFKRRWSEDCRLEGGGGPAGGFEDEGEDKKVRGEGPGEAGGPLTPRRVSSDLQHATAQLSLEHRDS
The note with it: protein: recombinant; tags: N-terminal GST; dsDNA, one strand shown. A digest of the protocol:
as §1

The target of another assay is T7, ETV3L (Homo sapiens, UniProt Q6ZN32 1-361).
T7 sequence: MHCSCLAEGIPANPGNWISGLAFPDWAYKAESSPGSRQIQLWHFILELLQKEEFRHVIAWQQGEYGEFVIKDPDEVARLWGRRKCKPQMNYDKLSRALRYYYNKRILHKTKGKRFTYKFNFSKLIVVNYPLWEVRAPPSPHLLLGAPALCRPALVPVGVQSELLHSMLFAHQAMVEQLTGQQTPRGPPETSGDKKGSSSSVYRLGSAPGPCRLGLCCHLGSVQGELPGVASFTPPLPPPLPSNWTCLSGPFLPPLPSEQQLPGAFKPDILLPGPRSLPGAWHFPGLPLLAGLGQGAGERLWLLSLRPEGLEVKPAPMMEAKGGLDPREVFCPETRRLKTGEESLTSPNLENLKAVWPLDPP
The note with it: protein: recombinant; tags: N-terminal GST; dsDNA, one strand shown. The gist of the method: as §1

The target of another assay is T8, ETS2 (Homo sapiens, UniProt P15036 1-469).
T8 sequence: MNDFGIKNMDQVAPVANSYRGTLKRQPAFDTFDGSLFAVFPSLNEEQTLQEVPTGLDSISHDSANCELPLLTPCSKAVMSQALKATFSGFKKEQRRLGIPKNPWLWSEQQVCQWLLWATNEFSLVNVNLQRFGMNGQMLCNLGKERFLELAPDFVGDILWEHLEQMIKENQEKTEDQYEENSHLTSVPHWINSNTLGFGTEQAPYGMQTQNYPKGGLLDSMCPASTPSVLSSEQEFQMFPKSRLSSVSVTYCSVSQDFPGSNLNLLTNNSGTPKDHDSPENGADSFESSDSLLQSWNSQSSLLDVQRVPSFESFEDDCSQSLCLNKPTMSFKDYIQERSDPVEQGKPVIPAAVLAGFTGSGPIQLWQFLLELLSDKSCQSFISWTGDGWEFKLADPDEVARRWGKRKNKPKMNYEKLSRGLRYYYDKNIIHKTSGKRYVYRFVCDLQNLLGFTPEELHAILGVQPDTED
The note with it: protein: recombinant; tags: N-terminal GST; dsDNA, one strand shown. The gist of the method: as §1

Another assay has as its target T9, SPDEF (Homo sapiens, UniProt O95238 1-335).
T9 sequence: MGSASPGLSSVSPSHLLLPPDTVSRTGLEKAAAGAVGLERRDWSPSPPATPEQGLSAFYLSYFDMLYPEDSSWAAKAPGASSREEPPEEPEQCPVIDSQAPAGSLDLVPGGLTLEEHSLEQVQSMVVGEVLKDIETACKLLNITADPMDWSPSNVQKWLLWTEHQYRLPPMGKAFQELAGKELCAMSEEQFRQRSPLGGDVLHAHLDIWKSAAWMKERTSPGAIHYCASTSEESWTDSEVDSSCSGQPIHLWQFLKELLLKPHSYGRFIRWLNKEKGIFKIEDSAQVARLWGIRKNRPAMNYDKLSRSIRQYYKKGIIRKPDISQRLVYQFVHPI
Conditions: protein: recombinant; tags: N-terminal GST; dsDNA, one strand shown. A digest of the protocol: as §1

For a further assay, the target named is T10, ETV7 (Homo sapiens, UniProt Q9Y603 1-341).
T10 sequence: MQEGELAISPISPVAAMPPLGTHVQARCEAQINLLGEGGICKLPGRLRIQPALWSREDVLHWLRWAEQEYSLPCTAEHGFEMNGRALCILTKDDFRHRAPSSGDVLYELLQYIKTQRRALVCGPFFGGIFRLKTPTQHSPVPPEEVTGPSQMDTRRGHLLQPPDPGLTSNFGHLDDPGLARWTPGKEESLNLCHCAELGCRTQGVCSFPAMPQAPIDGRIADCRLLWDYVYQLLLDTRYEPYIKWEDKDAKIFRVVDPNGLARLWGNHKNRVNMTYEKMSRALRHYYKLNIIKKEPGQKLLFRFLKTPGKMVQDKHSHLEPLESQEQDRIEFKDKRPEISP
Conditions: protein: recombinant; tags: N-terminal GST; dsDNA, one strand shown. The gist of the method:
as §1

In a further assay the target is T11, ELF5 (Homo sapiens, UniProt Q9UKW6-2 1-255).
T11 sequence: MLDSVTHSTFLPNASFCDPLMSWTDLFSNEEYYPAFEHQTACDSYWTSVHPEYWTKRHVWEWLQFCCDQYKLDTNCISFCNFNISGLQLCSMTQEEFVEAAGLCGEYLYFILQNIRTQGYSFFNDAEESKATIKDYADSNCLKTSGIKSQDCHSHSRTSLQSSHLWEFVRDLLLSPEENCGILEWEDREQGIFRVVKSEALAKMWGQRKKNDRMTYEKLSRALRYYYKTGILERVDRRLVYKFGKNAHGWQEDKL
Conditions: protein: recombinant; tags: N-terminal GST; dsDNA, one strand shown. The gist of the method:
as §1

A further assay deals with T12, ETV3 (Homo sapiens, UniProt P41162-2 1-143).
T12 sequence: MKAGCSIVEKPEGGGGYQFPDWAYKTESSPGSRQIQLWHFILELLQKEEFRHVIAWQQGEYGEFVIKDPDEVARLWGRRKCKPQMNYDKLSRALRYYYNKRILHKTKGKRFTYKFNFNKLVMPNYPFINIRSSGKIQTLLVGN
The note with it: protein: recombinant; tags: N-terminal GST; dsDNA, one strand shown. The gist of the method: as §1

Another assay has as its target ETV6 (Homo sapiens, UniProt P41212 1-452). The note with it: protein: recombinant; tags: N-terminal GST; dsDNA, one strand shown. A digest of the protocol:
as §1

Sequence of ETV1 (P50549 whole entry): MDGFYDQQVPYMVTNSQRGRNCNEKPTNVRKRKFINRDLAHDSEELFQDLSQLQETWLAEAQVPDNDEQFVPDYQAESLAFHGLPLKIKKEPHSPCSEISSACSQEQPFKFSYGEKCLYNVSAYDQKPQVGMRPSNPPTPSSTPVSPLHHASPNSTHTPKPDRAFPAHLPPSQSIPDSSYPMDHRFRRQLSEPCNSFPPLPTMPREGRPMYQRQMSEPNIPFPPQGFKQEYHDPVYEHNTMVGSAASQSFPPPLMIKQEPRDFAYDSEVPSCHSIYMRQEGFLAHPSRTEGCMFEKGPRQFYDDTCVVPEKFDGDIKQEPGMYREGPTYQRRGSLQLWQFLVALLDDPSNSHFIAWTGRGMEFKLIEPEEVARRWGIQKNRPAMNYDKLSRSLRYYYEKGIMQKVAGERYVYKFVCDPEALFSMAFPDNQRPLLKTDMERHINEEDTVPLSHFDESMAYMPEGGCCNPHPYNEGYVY
Sequence of CRX (O43186 whole entry): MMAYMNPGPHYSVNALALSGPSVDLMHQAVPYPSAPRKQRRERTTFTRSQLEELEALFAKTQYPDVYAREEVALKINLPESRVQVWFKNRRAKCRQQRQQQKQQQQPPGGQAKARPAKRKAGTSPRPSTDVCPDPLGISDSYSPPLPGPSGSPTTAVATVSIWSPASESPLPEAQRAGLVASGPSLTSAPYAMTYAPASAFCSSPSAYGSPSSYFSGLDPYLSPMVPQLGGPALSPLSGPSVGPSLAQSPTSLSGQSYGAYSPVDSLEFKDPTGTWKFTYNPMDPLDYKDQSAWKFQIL
Sequence of HSF1 (Q00613 whole entry): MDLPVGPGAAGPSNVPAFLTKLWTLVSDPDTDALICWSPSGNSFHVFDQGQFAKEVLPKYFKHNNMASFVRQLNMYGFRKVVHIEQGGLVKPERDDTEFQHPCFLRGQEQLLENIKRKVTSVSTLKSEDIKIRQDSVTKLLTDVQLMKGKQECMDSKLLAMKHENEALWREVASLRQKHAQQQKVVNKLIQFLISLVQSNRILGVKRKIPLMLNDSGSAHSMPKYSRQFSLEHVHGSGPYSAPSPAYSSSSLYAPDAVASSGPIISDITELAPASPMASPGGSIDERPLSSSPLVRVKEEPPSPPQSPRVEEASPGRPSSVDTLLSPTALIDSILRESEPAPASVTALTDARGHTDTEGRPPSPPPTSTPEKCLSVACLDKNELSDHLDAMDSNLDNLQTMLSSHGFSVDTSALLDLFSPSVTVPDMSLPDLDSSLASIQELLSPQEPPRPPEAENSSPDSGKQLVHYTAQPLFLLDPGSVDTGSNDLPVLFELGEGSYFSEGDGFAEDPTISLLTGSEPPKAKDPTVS
Sequence of ELF4 (Q99607 whole entry): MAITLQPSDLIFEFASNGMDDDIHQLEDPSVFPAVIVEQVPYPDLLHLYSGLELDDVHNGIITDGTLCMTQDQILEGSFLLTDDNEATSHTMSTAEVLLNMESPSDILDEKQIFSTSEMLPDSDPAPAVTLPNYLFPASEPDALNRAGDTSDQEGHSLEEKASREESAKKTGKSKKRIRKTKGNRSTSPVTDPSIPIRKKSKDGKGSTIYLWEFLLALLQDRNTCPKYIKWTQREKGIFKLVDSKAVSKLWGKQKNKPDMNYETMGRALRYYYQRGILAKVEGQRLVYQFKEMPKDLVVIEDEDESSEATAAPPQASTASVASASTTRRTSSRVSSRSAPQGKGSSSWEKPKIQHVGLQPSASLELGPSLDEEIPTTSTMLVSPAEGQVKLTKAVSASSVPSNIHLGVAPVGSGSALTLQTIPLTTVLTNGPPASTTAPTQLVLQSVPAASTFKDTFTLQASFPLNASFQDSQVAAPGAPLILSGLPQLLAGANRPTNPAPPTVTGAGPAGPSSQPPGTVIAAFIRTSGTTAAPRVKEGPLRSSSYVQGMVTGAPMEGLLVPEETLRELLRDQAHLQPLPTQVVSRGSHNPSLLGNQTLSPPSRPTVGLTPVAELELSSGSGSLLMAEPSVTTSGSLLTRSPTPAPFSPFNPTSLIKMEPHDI
Sequence of ETV6 (P41212 whole entry): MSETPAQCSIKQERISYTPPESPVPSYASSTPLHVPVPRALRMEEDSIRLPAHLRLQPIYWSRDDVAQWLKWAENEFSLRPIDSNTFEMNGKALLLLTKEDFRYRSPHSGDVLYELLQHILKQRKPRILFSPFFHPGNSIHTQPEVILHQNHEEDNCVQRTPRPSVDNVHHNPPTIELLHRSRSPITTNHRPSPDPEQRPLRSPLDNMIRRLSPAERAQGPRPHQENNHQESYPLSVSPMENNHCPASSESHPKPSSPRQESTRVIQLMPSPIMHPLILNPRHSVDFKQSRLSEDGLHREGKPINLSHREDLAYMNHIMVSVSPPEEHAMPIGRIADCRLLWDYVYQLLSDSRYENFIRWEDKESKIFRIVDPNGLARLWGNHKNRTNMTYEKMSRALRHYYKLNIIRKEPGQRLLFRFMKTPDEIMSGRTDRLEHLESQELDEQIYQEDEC
Sequence of ETV5 (P41161 whole entry): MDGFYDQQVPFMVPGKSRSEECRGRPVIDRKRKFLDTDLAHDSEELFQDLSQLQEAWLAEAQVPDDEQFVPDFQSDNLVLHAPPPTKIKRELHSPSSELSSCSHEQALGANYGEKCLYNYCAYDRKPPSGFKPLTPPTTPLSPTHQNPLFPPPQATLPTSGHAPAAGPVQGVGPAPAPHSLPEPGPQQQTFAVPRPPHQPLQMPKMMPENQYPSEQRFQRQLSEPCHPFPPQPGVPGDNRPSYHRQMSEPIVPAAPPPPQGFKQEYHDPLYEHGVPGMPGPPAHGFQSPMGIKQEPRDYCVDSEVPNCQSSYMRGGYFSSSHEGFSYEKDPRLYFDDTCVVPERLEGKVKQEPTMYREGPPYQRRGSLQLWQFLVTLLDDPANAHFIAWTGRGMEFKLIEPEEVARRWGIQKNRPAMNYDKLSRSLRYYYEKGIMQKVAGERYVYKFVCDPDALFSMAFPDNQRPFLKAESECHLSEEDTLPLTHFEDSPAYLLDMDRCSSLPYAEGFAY

Consider TTTGTT, for which the binding signal in the assay with FEV is 1.19 fold enrichment (6-mer frequency, TF over GST control); with ETV5, 1.25 fold enrichment (6-mer frequency, TF over GST control); with HSF1 it was 1.3 fold enrichment (6-mer frequency, TF over GST control); with SPIC, 1.29 fold enrichment (6-mer frequency, TF over GST control); with ELF4, 1.3 fold enrichment (6-mer frequency, TF over GST control); in the assay with ELK4, 1.46 fold enrichment (6-mer frequency, TF over GST control). Besides, the binding signal in the assay with ETV2 is 1.33 fold enrichment (6-mer frequency, TF over GST control); with ELF3 it was 1.35 fold enrichment (6-mer frequency, TF over GST control); in the assay with CRX it was 1.46 fold enrichment (6-mer frequency, TF over GST control); in the assay with ETV1, 1.25 fold enrichment (6-mer frequency, TF over GST control); with ERF it was 1.29 fold enrichment (6-mer frequency, TF over GST control); with ETV3L, 1.27 fold enrichment (6-mer frequency, TF over GST control). In addition, the binding signal with ETS2 was 1.26 fold enrichment (6-mer frequency, TF over GST control); with SPDEF, 1.33 fold enrichment (6-mer frequency, TF over GST control); in the assay with ETV7, 1.18 fold enrichment (6-mer frequency, TF over GST control); with ELF5, 1.27 fold enrichment (6-mer frequency, TF over GST control); with ETV3 it was 1.34 fold enrichment (6-mer frequency, TF over GST control); with ETV6, 1.34 fold enrichment (6-mer frequency, TF over GST control).
